# From PubChem BioAssay (EPA / NIEHS)
# Some compounds were tested as several samples or in several runs, with calls that do not always agree. Active and inactive are the calls of the source. Rule for the calls: active = hit-call score of the fitted dose curve at least 0.9, where 1 is the maximum; inactive = score below 0.9.
# Experiment: ATG_PXRE_CIS: Attagene CIS-FACTORIAL HepG2 Assay for human Pregnane X Receptor Element (PXRE) (AID 2282957)
# Conditions: HepG2 Attagene CIS-FACTORIAL PXRE reporter, mRNA; actives raise or lower the signal
# Outline: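 After a 24 h chemical incubation, total RNA from transfected HepG2 cells was reverse-transcribed and reporter cDNA amplified, FAM-labeled, HpaI-digested and sized by capillary electrophoresis. DMSO served as baseline for bidirectional curve fitting.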
Compound,AC50,outcome
COP(=O)(O)OC,32.8 µM (active),–
Nc1cc2c3c(c1)C(c1ccccc1)=N[C@@H](NC(=O)c1cccnc1)C(=O)N3CC2,26.5 µM (active),–
CCOP(=S)(OCC)SCSCC,11.7 µM (active),–
OCC(F)(F)OC(F)(F)C(F)(F)OC(F)(F)C(F)(F)OC(F)(F)CO,13.9 µM (active),–
[N-]=[N+]=[N-],–,inactive
O=S1(=O)OCC2C(CO1)C1(Cl)C(Cl)=C(Cl)C2(Cl)C1(Cl)Cl (configuration not stated),1.58 µM (active),–
Oc1ccccc1Br,–,inactive
FC(F)(F)C(F)(C(F)(F)F)C(F)(F)C(F)(F)CC1CO1 (configuration not stated),–,inactive
C=CC(=O)OCC(CC)(COC(=O)C=C)COC(=O)C=C,–,inactive
CC1(C)CN=C(NN=C(/C=C/c2ccc(C(F)(F)F)cc2)/C=C/c2ccc(C(F)(F)F)cc2)NC1,4.77 µM (active),–
CCOP(=S)(OCC)SCn1nnc2ccccc2c1=O,0.673 µM (active),–
O=C(O)C=CC(F)(C(F)(F)F)C(F)(F)F,–,inactive
O=C(O)C(F)(OC(F)(F)C(F)(F)C(F)(F)F)C(F)(F)F (configuration not stated),–,inactive
CC1=C(C(=O)Nc2ccccc2)S(=O)(=O)CCO1,5.02 µM (active),–
O=P1(N(CCCl)CCCl)NCCCO1 (configuration not stated),–,inactive
OCC1CO1 (configuration not stated),–,inactive
Nc1ccc(Cl)cc1,–,inactive
c1ccc2c(c1)sc1ccccc12,–,inactive
OCC(F)(F)OC(F)(F)C(F)(F)OC(F)(F)CO,74.8 µM (active),–
CC(O)C(F)(F)C(F)(F)F (configuration not stated),–,inactive
CCN(CC)c1ccccc1,–,inactive
O=C(O)C(F)(F)C(F)(F)C(=O)O,–,inactive
CCCCc1ccccc1,–,inactive
N#Cc1c(-c2ccc(Cl)cc2)[nH]c(C(F)(F)F)c1Br,2.6 µM (active),–
O=[N+]([O-])c1ccccc1,–,inactive
c1nc[nH]n1,59.3 µM (active),–
CCC(C)(C)c1ccc(O)cc1,9.13 µM (active),–
c1cc2c3c(cccc3c1)CC2,–,inactive
O=C(O)C(Cl)Cl,–,inactive

# Experiment: ATG_PPRE_CIS: Attagene CIS-FACTORIAL HepG2 Assay for human Peroxisome Proliferator-activated Response Element (PPRE) (AID 2282958)
# Conditions: HepG2 PPRE cis-element reporter, Attagene transcription factor profiling; actives raise or lower the signal
# Outline: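 HepG2 cells are transiently transfected with multiplexed cis-promoter reporter units to report endogenous PPAR activity. After 24 h dosing, reporter mRNA is read by RT-PCR and capillary electrophoresis. Fitting is bidirectional against DMSO.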
Compound,outcome,AC50
O=C(O)C(F)(F)OC(F)(F)C(F)(F)OC(F)(F)C(=O)O,inactive,–
N#Cc1cc([N+](=O)[O-])ccc1N,inactive,–
COP(=O)(O)OC,inactive,–
CCOS(=O)(=O)OCC,inactive,–
Nc1cc2c3c(c1)C(c1ccccc1)=N[C@@H](NC(=O)c1cccnc1)C(=O)N3CC2,inactive,–
Oc1ccc(I)cc1,inactive,–
CCOP(=S)(OCC)SCSCC,–,176 µM (active)
OCC(F)(F)OC(F)(F)C(F)(F)OC(F)(F)C(F)(F)OC(F)(F)CO,inactive,–
[N-]=[N+]=[N-],inactive,–
O=S1(=O)OCC2C(CO1)C1(Cl)C(Cl)=C(Cl)C2(Cl)C1(Cl)Cl (configuration not stated),inactive,–
Oc1ccccc1Br,inactive,–
FC(F)(F)C(F)(C(F)(F)F)C(F)(F)C(F)(F)CC1CO1 (configuration not stated),inactive,–
C=CC(=O)OCC(CC)(COC(=O)C=C)COC(=O)C=C,inactive,–
CC1(C)CN=C(NN=C(/C=C/c2ccc(C(F)(F)F)cc2)/C=C/c2ccc(C(F)(F)F)cc2)NC1,–,3.92 µM (active)
CCOP(=S)(OCC)SCn1nnc2ccccc2c1=O,inactive,–
O=C(O)C=CC(F)(C(F)(F)F)C(F)(F)F,inactive,–
O=C(O)C(F)(OC(F)(F)C(F)(F)C(F)(F)F)C(F)(F)F (configuration not stated),inactive,74.8 µM (active)
CC1=C(C(=O)Nc2ccccc2)S(=O)(=O)CCO1,inactive,–

Compound,outcome,AC50
O=P1(N(CCCl)CCCl)NCCCO1 (configuration not stated),inactive,–
OCC1CO1 (configuration not stated),inactive,–
Nc1ccc(Cl)cc1,inactive,–
CNC(=O)Oc1ccc(N(C)C)c(C)c1,inactive,–
Nc1ccc(Sc2ccc(N)cc2)cc1,–,51.2 µM (active)
c1ccc2c(c1)sc1ccccc12,inactive,–
CC(O)C#N (configuration not stated),inactive,–
OCC(F)(F)OC(F)(F)C(F)(F)OC(F)(F)CO,inactive,–
CC(O)C(F)(F)C(F)(F)F (configuration not stated),inactive,–
O=C(O)C(F)(F)C(F)(F)C(=O)O,inactive,–
CCCCc1ccccc1,inactive,–
N#Cc1c(-c2ccc(Cl)cc2)[nH]c(C(F)(F)F)c1Br,inactive,–
O=[N+]([O-])c1ccccc1,inactive,–
CCOC(=O)c1ccccc1C(=O)OCC,inactive,–
c1nc[nH]n1,inactive,–
c1cc2c3c(cccc3c1)CC2,inactive,–
O=C(O)C(Cl)Cl,inactive,–

# Experiment: ATG_RORE_CIS: Attagene CIS-FACTORIAL HepG2 Assay for human RAR-related Orphan Receptor Element (RORE) (AID 2282959)
# Conditions: HepG2 Attagene cis-factorial RORE reporter, mRNA; actives raise or lower the signal
# Outline: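 HepG2 cells carrying transiently transfected cis-regulated reporter units; RORE-driven reporter mRNA quantified 24 h post-dosing by RT-PCR, 6-FAM primer extension, HpaI digestion and capillary electrophoresis. Bidirectional fit versus DMSO.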
Compound,outcome,AC50
O=C(O)C(F)(F)OC(F)(F)C(F)(F)OC(F)(F)C(=O)O,inactive,–
N#Cc1cc([N+](=O)[O-])ccc1N,inactive,–
COP(=O)(O)OC,inactive,–
CCOS(=O)(=O)OCC,inactive,–
Nc1cc2c3c(c1)C(c1ccccc1)=N[C@@H](NC(=O)c1cccnc1)C(=O)N3CC2,–,17.5 µM (active)
Oc1ccc(I)cc1,inactive,–
C/C(=N\NC(=O)Nc1cc(F)cc(F)c1)c1ncccc1C(=O)O,inactive,–
OCC(F)(F)OC(F)(F)C(F)(F)OC(F)(F)C(F)(F)OC(F)(F)CO,inactive,–
[N-]=[N+]=[N-],inactive,–
O=S1(=O)OCC2C(CO1)C1(Cl)C(Cl)=C(Cl)C2(Cl)C1(Cl)Cl (configuration not stated),inactive,–
Oc1ccccc1Br,inactive,–
FC(F)(F)C(F)(C(F)(F)F)C(F)(F)C(F)(F)CC1CO1 (configuration not stated),inactive,–
C=CC(=O)OCC(CC)(COC(=O)C=C)COC(=O)C=C,inactive,–
CC1(C)CN=C(NN=C(/C=C/c2ccc(C(F)(F)F)cc2)/C=C/c2ccc(C(F)(F)F)cc2)NC1,inactive,–
CCOP(=S)(OCC)SCn1nnc2ccccc2c1=O,inactive,–
O=C(O)C=CC(F)(C(F)(F)F)C(F)(F)F,inactive,–
CC1=C(C(=O)Nc2ccccc2)S(=O)(=O)CCO1,inactive,–
O=P1(N(CCCl)CCCl)NCCCO1 (configuration not stated),inactive,–
OCC1CO1 (configuration not stated),inactive,–

Compound,outcome,AC50
Nc1ccc(Cl)cc1,inactive,–
CNC(=O)Oc1ccc(N(C)C)c(C)c1,inactive,–
Nc1ccc(Sc2ccc(N)cc2)cc1,–,36.6 µM (active)
c1ccc2c(c1)sc1ccccc12,inactive,–
CC(O)C#N (configuration not stated),inactive,–
OCC(F)(F)OC(F)(F)C(F)(F)OC(F)(F)CO,inactive,–
CCCCN(CCCC)N=O,inactive,–
CC(O)C(F)(F)C(F)(F)F (configuration not stated),inactive,–
CCN(CC)c1ccccc1,inactive,–
O=C(O)C(F)(F)C(F)(F)C(=O)O,inactive,–
CCCCc1ccccc1,inactive,–
N#Cc1c(-c2ccc(Cl)cc2)[nH]c(C(F)(F)F)c1Br,–,1 µM (active)
O=[N+]([O-])c1ccccc1,inactive,–
CCOC(=O)c1ccccc1C(=O)OCC,inactive,–
c1nc[nH]n1,inactive,–
CCC(C)(C)c1ccc(O)cc1,inactive,–
c1cc2c3c(cccc3c1)CC2,inactive,–
O=C(O)C(Cl)Cl,inactive,–
